Experimental data: PubChem BioAssay AID2599 (Sanford-Burnham Center for Chemical Genomics, 2010)
The whole screen tested about 330,000 compounds, of which about 5,800 (1.8%) were called active. The sample as a whole holds a higher share of actives than the screen did. A number with no mark means an inactive call.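 How the source made its calls: active means inhibition above about 50% at the single tested dose (limit read from the data); inactive means the rest.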

The compounds below were run against Sentrin-specific protease 6 (Homo sapiens) (UniProt Q9GZR1) (assay: inhibition of human SENP6 catalytic domain – biochemical, luminescence, uHTS, primary screen (AID 2599;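 further: plate controls were DMSO wells with enzyme for no effect and DMSO wells lacking enzyme for full effect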)). Details: Recombinant SENP6 catalytic domain, aminoluciferin luminescence; at 10 µM; hits give high values.
Sequence of Sentrin-specific protease 6 (Homo sapiens) (Q9GZR1 628-1112 limits assumed): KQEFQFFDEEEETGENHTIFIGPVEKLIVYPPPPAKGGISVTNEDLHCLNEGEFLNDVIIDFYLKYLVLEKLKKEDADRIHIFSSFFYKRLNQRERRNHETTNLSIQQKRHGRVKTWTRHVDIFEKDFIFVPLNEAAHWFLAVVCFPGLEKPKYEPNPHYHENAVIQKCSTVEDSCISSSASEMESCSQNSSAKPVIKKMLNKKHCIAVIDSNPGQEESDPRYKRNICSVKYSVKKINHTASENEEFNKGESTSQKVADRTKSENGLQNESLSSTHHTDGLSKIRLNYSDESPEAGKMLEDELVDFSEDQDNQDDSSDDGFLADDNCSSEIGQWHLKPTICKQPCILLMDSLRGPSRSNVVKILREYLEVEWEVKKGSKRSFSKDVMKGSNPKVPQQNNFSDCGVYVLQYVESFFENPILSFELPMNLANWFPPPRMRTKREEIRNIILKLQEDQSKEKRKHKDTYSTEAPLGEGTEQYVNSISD
With `CCn1c(NC(=O)c2nn(C)cc2Br)nc2ccccc21` the inhibition was -7.2%.
In the case of `O=C(OC1CCOC1=O)c1ccc(-c2nc3ccccc3s2)s1` (configuration not stated), the inhibition was 97.8% (active).
With `CCOC(=O)c1cccc(NC(=O)c2ccc(F)cc2F)c1` the inhibition was 53.3% (active).
`CCOC(=O)C(C)n1nc(-c2ccccc2)c2ccccc2c1=O` (configuration not stated) gave an inhibition of 16.8%.
Work on `COC(=O)c1c(NC(=O)c2ccccc2F)sc2c1C(C(=O)OC)CC2` (configuration not stated) yielded an inhibition of -5.07%.
With `Cc1nn(CC(=O)Nc2ccc(F)cc2)c(=O)c2ccccc12` the inhibition was -16.4%.
`CCc1ccc(NC(=O)COC(=O)c2cccs2)cc1` was tested, and the inhibition was 8.32%.
For `COc1ccc(C(C)=O)cc1COC(=O)Cn1cnc2ccccc2c1=O`, the inhibition was -0.874%.
In the case of `O=C(Nc1nnc(Cc2ccccc2)s1)c1cnccn1`, the inhibition was -4.43%.
Compound `O=C(Cc1ccc(F)cc1)N1CCN=C1SCc1cccc([N+](=O)[O-])c1` has an inhibition of 4.91%.
With `Cc1nc(NC(CC(C)C)C(=O)O)c2nc(C)oc2n1` (configuration not stated) the inhibition was 7.07%.
In the case of `FC(F)(F)c1ccnc(Oc2ccc(C3=NCCS3)cc2)c1`, the inhibition was 74.8% (active).
Work on `O=C(O)Cc1ccc(NC(=O)Nc2cccc3ccccc23)cc1` yielded an inhibition of -11.3%.
`CCC1(CC)NC(=O)N(CC(=O)OCC(=O)c2cc(C)c(C)cc2C)C1=O` was tested, and the inhibition was -10.6%.
With `CCOC(=O)C(C)n1cnc2sc(C)c(C)c2c1=O` (configuration not stated) the inhibition was -17.3%.
Work on `CC(C)CCNC(=O)CC1C(=O)N(Cc2ccccc2)C(C)c2nc3ccccc3n21` (configuration not stated) yielded an inhibition of -1.07%.
With `O=C(O)c1ccc2c3c(cccc13)C(=O)N(OS(=O)(=O)c1ccccc1)C2=O` the inhibition was 60.3% (active).
`O=C(CCC(=O)n1ncc2ccccc21)NCc1ccccc1Cl` gave an inhibition of 15.9%.
Work on `CCCc1ccc(OCCNC(=O)c2ccccc2Br)cc1` yielded an inhibition of 14.6%.
With `Cc1ccsc1C(=O)N/N=C/c1ccc([N+](=O)[O-])cc1` the inhibition was 82.9% (active).
In the case of `NS(=O)(=O)c1ccc(-c2ccc(/C=C3\SC(=O)NC3=O)o2)cc1`, the inhibition was -21.1%.
Compound `CCOc1ccc(CN2CCN(CCCc3ccccc3)C(CCO)C2)cc1` (configuration not stated) has an inhibition of 9.84%.
Work on `COc1cccc(NC(=O)c2cc(S(=O)(=O)N3CCc4ccccc43)cn2C)c1` yielded an inhibition of 3.36%.
`CC(=O)Nc1nc(N(C)C)nc(N(C)C)n1` was tested, and the inhibition was -13.9%.
Work on `COc1ccccc1-c1nnc(-c2ccc(F)cc2)o1` yielded an inhibition of 40.7%.
`COc1ccc2oc(C(=O)NCC(Cc3ccccc3)N(C)C)c(C)c2c1` (configuration not stated) gave an inhibition of -20.2%.
With `CSCC[C@H](NC(=O)N1CCn2c1nc1ccccc12)C(=O)NC1CCCCC1` the inhibition was -2.54%.
For `COc1cc(C)nc(N2CCCC(C(=O)NCC(C)C)C2)n1` (configuration not stated), the inhibition was -10.1%.
Work on `O=c1cc(Cl)c2ccccc2n1-c1ccccc1` yielded an inhibition of -18.3%.
`C/C(=N\NC(=O)CSc1nc2ccccc2c(=O)n1-c1ccccc1C)c1cccs1` was tested, and the inhibition was 6.68%.
`O=S(=O)(Cc1nnnn1-c1ccccc1)c1ccccc1` showed an inhibition of 6.33%.
`COc1ccc(CNC(=O)Cc2ccc(-c3ccccc3)cc2)cc1OC` gave an inhibition of -23.6%.
`OCCC#Cc1ccc(CN2CCN(Cc3ccsc3)C(CCO)C2)cc1` (configuration not stated) gave an inhibition of -21.1%.
In the case of `COc1ccc(-n2nnnc2-c2nc3ccccc3s2)cc1`, the inhibition was 54.6% (active).
In the case of `Cc1ccc(C(=O)N/N=C\c2cc(Br)c(Br)o2)cn1`, the inhibition was 66% (active).
For `CCCN1Cc2cccc(C(=O)NCc3ccccc3)c2C1=O`, the inhibition was 10.8%.
In the case of `COc1ccc2cc(C(=O)C3CCCN(C(=O)c4sc(C)nc4C)C3)ccc2c1` (configuration not stated), the inhibition was -16.8%.
`Cc1cc(C)c(S(=O)(=O)Nc2c(C)n(C)n(-c3ccccc3)c2=O)cc1[N+](=O)[O-]` gave an inhibition of -1.02%.
`NC(N)=NCCCc1cn(CC(=O)N2CCNCC2)nn1` showed an inhibition of -12%.
`CC(C)C(=O)Nc1nnc(Sc2ccc(N(C)C)cc2)s1` showed an inhibition of -0.866%.
Work on `CCOc1ncccc1C(=O)N(C)CC(=O)Nc1ccc(F)cc1` yielded an inhibition of -13.5%.
For `COc1cc(/C=N/Nc2nn3cnnc3c3ccccc23)cc(OC)c1OC`, the inhibition was 2.31%.
Compound `O=C(c1ccc(OC2CCN(C/C=C/c3ccc(F)cc3)CC2)cc1)N1CCCCC1` has an inhibition of 0.618%.
Work on `Nc1cccc(CCc2nc3ccccc3[nH]2)c1` yielded an inhibition of -9.91%.
In the case of `c1ccc2sc(NN=C3CCCC3)nc2c1`, the inhibition was 84.1% (active).
Compound `CC(C)(C)Oc1ccccc1Nc1nc(NCCO)nc(N2CCCC2)n1` has an inhibition of -11%.
Compound `CSc1ccc(/C=N\NC(=O)CC(=O)NC(C)C)cc1` has an inhibition of -5.21%.
With `Cc1ccc(/C=N/NC(=S)Nc2cccc(S(=O)(=O)N(C)C)c2)o1` the inhibition was -0.431%.
For `c1ccc(CN=C2Nc3ccccc3CS2)nc1`, the inhibition was 52.5% (active).
In the case of `CSCc1ccc(C(=O)Nc2cc(C)cc(C)c2)cc1`, the inhibition was 86% (active).
`COc1cc(OC)cc(C(=O)OCC(=O)Nc2ccc(F)cc2F)c1` gave an inhibition of 3.41%.
`CC/C(=N\NC(=O)c1ccccc1Cl)c1ccc(Br)s1` gave an inhibition of 3.9%.
`O=C(N/N=C\c1cc(Br)c(Br)o1)C1COc2ccccc2O1` (configuration not stated) gave an inhibition of -7.15%.
With `CNc1nc(SC)nc(N(C#N)CC(=O)OC)n1` the inhibition was 11.5%.
Compound `CCc1cccc(C)c1NC(=O)COC(=O)Cc1ccsc1` has an inhibition of -15.1%.
Work on `Clc1ccc(COn2c(-c3ccc(Cl)cc3Cl)nc3ncccc32)cc1` yielded an inhibition of 3.31%.
For `COc1cc(/C=C(\C#N)c2nc3ccccc3[nH]2)ccc1O`, the inhibition was 92.4% (active).
Compound `CCOC(=O)N1CCC(NC(=O)c2cnn3ccccc23)CC1` has an inhibition of 3.17%.
Work on `CS(=O)(=O)Nc1ccccc1N=C(c1ccccc1)c1ccccc1` yielded an inhibition of -6.12%.
For `Fc1ccccc1-c1cc2cc3c(cc2cn1)OCO3`, the inhibition was 75.8% (active).
`O=C1C2C3C=CC(C3)C2C(=O)N1c1ccc(-c2nc3ccccc3c(=O)o2)cc1` (configuration not stated) was tested, and the inhibition was -7.9%.
In the case of `CN(CCO)c1ccc(/C=N/Nc2nncc3ccccc23)cc1`, the inhibition was 96.7% (active).
